Data from PubChem BioAssay.
Several values for one entry are separate records, joined by “and”; a condition that tells them apart may be missing. Equal entries are not always repeated. Records with an inconclusive call do not appear. A structure can be active in one record and inactive in another. Activity calls are given as the source filed them.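 Rule for the calls, unless noted: active = normalized viability below 100% at a tested concentration; inactive = the rest.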

Assays:
[1] = growth inhibition of DIPG glioma cells, dose response, cell-based, SU-DIPG-XVII, MIPE5.0, CellTiter-Glo, qHTS (AID 1347060; cut-off not given, nearly all actives have AC50 up to about 26 µM;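 note: cells exposed to compound for 48 hours before viability readout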); details: SU-DIPG-XVII viability, CellTiter-Glo ATP luminescence
[2] = growth inhibition of DIPG glioma cells, dose response, cell-based, SU-DIPG-XIII, MIPE4.0, CellTiter-Glo, qHTS (AID 1347061; cut-off not given, nearly all actives have AC50 up to about 37 µM;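 note: cells exposed to compound for 48 hours before readout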); details: SU-DIPG-XIII viability, CellTiter-Glo ATP luminescence
[3] = growth inhibition of DIPG glioma cells, dose response, cell-based, JHH-DIPG-1, MIPE4.0, CellTiter-Glo, qHTS (AID 1347062; cut-off not given, nearly all actives have AC50 up to about 27 µM;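 note: cells exposed to compound for two days before readout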); details: JHH-DIPG-1 viability, CellTiter-Glo ATP luminescence
[4] = growth inhibition of DIPG glioma cells, dose response, cell-based, SU-DIPG-IV, MIPE4.0, CellTiter-Glo, qHTS (AID 1347063; cut-off not given, nearly all actives have AC50 up to about 30 µM;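 note: compound exposure lasted 48 hours before the viability readout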); details: SU-DIPG-IV viability, CellTiter-Glo ATP luminescence
[5] = growth inhibition of DIPG glioma cells, dose response, cell-based, SU-DIPG-XIII, MIPE5.0, CellTiter-Glo, qHTS (AID 1347064; cut-off not given, nearly all actives have AC50 up to about 23 µM;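 note: cells exposed to compound for 48 hours before the viability read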); details: SU-DIPG-XIII viability, CellTiter-Glo ATP luminescence
[6] = viability loss in pontine glioma line – cell-based, SU-DIPG-XXV, MIPE5.0, CellTiter-Glo, qHTS, dose response (AID 1347065; cut-off not given, nearly all actives have AC50 up to about 26 µM;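 note: cells exposed to compound for 48 hours before ATP readout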); details: CellTiter-Glo ATP luminescence
[7] = SU-DIPG-VI glioma cell viability, MIPE4.0 library, CellTiter-Glo luminescence, qHTS (AID 1347066; cut-off not given, nearly all actives have AC50 up to about 30 µM;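 note: cells exposed to compound for 48 hours before readout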); details: CellTiter-Glo ATP luminescence
[8] = JHH-DIPG-1 glioma cell viability, MIPE5.0 library, CellTiter-Glo luminescence, qHTS (AID 1347067; cut-off not given, nearly all actives have AC50 up to about 26 µM;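 note: cells exposed to compound for 48 hours before readout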); details: JHH-DIPG-1 glioma viability, CellTiter-Glo ATP luminescence
[9] = sensitizers of A549 cells to miR-34 induction, primary screen, imaging, A549 dox-inducible miR-34, nuclei and caspase counts (AID 1347080;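 active = compounds whose cell count with miR-34 switched on is under 0.7 times the count with it off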); details: A549 miR-34 inducible, Hoechst nuclei count, 48 h
[10] = modifiers of HSF1 nuclear foci, imaging, Selleck Cancer Library (AID 1347162; in the data active = plate-normalised HSF1 focus index below about 0.46); details: human cells, at 10 µM; SSMD: measured here: HSF1 foci SSMD mean; cell count: measured here: cell number; plate-normalised HSF1 focus index: stronger effect = lower value
[11] = survival rescue of mitochondrial mutant cells in low glucose, primary screen, MELAS cybrids, Rieske KO mouse fibroblasts, CellTiter-Glo (AID 1508586;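 active = mean z-score across replicates of 1.96 or higher in either the MELAS or the Rieske mutant cell line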;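 note: z relative to plate mean and SD of compound and empty wells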)
[12] = ovarian cancer cell viability with rucaparib, profiling panel, oncology-focused library, rucaparib conditional (AID 1508598); details: patient-derived ovarian cancer cells, CellTiter-Glo viability, 144 h, stronger effect = lower value
[13] = stronger effect = lower value, cell number ratio, induced over uninduced
[14] = measured here: relative caspase fold change +Dox/-Dox
[15] = measured here: total cells with miR-34 induction, stronger effect = lower value
[16] = measured here: total cells without miR-34 induction
[17] = MELAS cybrid survival, CellTiter-Glo 48 h, stronger effect = higher value
[18] = Rieske KO mouse fibroblast survival, CellTiter-Glo 72 h
[19] = at 0.000305 µM, OCI-C5x cells, with rucaparib 10 µM, 100% = cells with rucaparib alone
[20] = at 0.000305 µM, OCI-C5x cells, without rucaparib
[21] = at 0.000305 µM, OCI-P5x cells, with rucaparib 20 µM, 100% = cells with rucaparib alone
[22] = at 0.000305 µM, OCI-P5x cells, without rucaparib
[23] = at 0.00122 µM, OCI-C5x cells, with rucaparib 10 µM, 100% = cells with rucaparib alone
[24] = at 0.00122 µM, OCI-C5x cells, without rucaparib
[25] = at 0.00122 µM, OCI-P5x cells, with rucaparib 20 µM, 100% = cells with rucaparib alone
[26] = at 0.00122 µM, OCI-P5x cells, without rucaparib
[27] = at 0.00488 µM, OCI-C5x cells, with rucaparib 10 µM, 100% = cells with rucaparib alone
[28] = at 0.00488 µM, OCI-C5x cells, without rucaparib
[29] = at 0.00488 µM, OCI-P5x cells, with rucaparib 20 µM, 100% = cells with rucaparib alone
[30] = at 0.00488 µM, OCI-P5x cells, without rucaparib
[31] = at 0.0195 µM, OCI-C5x cells, with rucaparib 10 µM, 100% = cells with rucaparib alone
[32] = at 0.0195 µM, OCI-C5x cells, without rucaparib
[33] = at 0.0195 µM, OCI-P5x cells, with rucaparib 20 µM, 100% = cells with rucaparib alone
[34] = at 0.0195 µM, OCI-P5x cells, without rucaparib
[35] = at 0.0781 µM, OCI-C5x cells, with rucaparib 10 µM, 100% = cells with rucaparib alone
[36] = at 0.0781 µM, OCI-C5x cells, without rucaparib
[37] = at 0.0781 µM, OCI-P5x cells, with rucaparib 20 µM, 100% = cells with rucaparib alone
[38] = at 0.0781 µM, OCI-P5x cells, without rucaparib
[39] = at 0.313 µM, OCI-C5x cells, with rucaparib 10 µM, 100% = cells with rucaparib alone
[40] = at 0.313 µM, OCI-C5x cells, without rucaparib
[41] = at 0.313 µM, OCI-P5x cells, with rucaparib 20 µM, 100% = cells with rucaparib alone
[42] = at 0.313 µM, OCI-P5x cells, without rucaparib
[43] = at 1.25 µM, OCI-C5x cells, with rucaparib 10 µM, 100% = cells with rucaparib alone
[44] = at 1.25 µM, OCI-C5x cells, without rucaparib
[45] = at 1.25 µM, OCI-P5x cells, with rucaparib 20 µM, 100% = cells with rucaparib alone
[46] = at 1.25 µM, OCI-P5x cells, without rucaparib
[47] = at 5 µM, OCI-C5x cells, with rucaparib 10 µM, 100% = cells with rucaparib alone
[48] = at 5 µM, OCI-C5x cells, without rucaparib
[49] = at 5 µM, OCI-P5x cells, with rucaparib 20 µM, 100% = cells with rucaparib alone
[50] = at 5 µM, OCI-P5x cells, without rucaparib

Q: What does the source list for Oc1cccc(-c2nc(N3CCOCC3)c3oc4ncccc4c3n2)c1?
A: AC50 [1]: 525 nM (active); AC50 [2]: 1.21 µM (active); AC50 [3]: 215 nM (active); AC50 [4]: 0.0429 µM (active); AC50 [5]: 0.332 µM (active); AC50 [6]: 186 nM (active); AC50 [7]: 3.82 µM (active); AC50 [8]: 5.25 µM (active); fold change [9, 13]: 1.06 (inactive) and 0.903 (inactive); fold change [9, 14]: 0.551 and 1.05; cell count [9, 15]: 2320 and 1430; cell count [9, 16]: 2190 and 1580; SSMD [10]: -4.03; cell count [10]: 7310; plate-normalised HSF1 focus index [10]: 0.749 (inactive); z-score [11, 17]: 2.46 (active); z-score [11, 18]: -0.00105; viability [12, 19]: 109% (inactive); viability [12, 20]: 110% (inactive); viability [12, 21]: 120% (inactive); viability [12, 22]: 103% (inactive); viability [12, 23]: 109% (inactive); viability [12, 24]: 104% (inactive); viability [12, 25]: 117% (inactive); viability [12, 26]: 98.5% (active); viability [12, 27]: 75.7% (active); viability [12, 28]: 93.3% (active); viability [12, 29]: 106% (inactive); viability [12, 30]: 103% (inactive); viability [12, 31]: 79.3% (active); viability [12, 32]: 72.3% (active); viability [12, 33]: 113% (inactive); viability [12, 34]: 100% (inactive); viability [12, 35]: 103% (inactive); viability [12, 36]: 107% (inactive); viability [12, 37]: 97.5% (active); viability [12, 38]: 96.9% (active); viability [12, 39]: 123% (inactive); viability [12, 40]: 114% (inactive); viability [12, 41]: 73.1% (active); viability [12, 42]: 95.8% (active); viability [12, 43]: 78.6% (active); viability [12, 44]: 86.7% (active); viability [12, 45]: 45.8% (active); viability [12, 46]: 65.7% (active); viability [12, 47]: 60.3% (active); viability [12, 48]: 69.5% (active); viability [12, 49]: 40.3% (active); viability [12, 50]: 48.6% (active)

Q: For CN1CCN(c2ccc3nc(-c4c(N)c5c(F)cccc5[nH]c4=O)[nH]c3c2)CC1, which AC50 [1] is on record?
A: 525 nM (active)

Q: And the AC50 [2]?
A: 2.96 µM (active)

Q: What about the AC50 [3] of the same compound?
A: 26400 nM (active)

Q: What about the AC50 [4] of the same compound?
A: 23.5 µM (active)

Q: What about the AC50 [5] of the same compound?
A: 1.05 µM (active)

Q: What about the AC50 [6] of the same compound?
A: 468 nM (active)

Q: And the AC50 [7]?
A: 20.9 µM (active)

Q: And the AC50 [8]?
A: 11.8 µM (active)

Q: And the fold change [9, 13]?
A: 1.57 (inactive) and 1.08 (inactive)

Q: And the fold change [9, 14]?
A: 0.308 and 0.757

Q: And the cell count [9, 15]?
A: 744 and 794

Q: What about the cell count [9, 16] of the same compound?
A: 472 and 732

Q: What about the SSMD [10] of the same compound?
A: -9.43

Q: What about the cell count [10] of the same compound?
A: 5510

Q: What about the plate-normalised HSF1 focus index [10] of the same compound?
A: 0.516 (inactive)

Q: What about the z-score [11, 17] of the same compound?
A: 3.68 (active) and -0.215 (inactive)

Q: And the z-score [11, 18]?
A: -0.494 and -0.354

Q: What about the viability [12, 19] of the same compound?
A: 112% (inactive)

Q: What about the viability [12, 20] of the same compound?
A: 107% (inactive)

Q: What about the viability [12, 21] of the same compound?
A: 123% (inactive)

Q: What about the viability [12, 22] of the same compound?
A: 105% (inactive)

Q: And the viability [12, 23]?
A: 111% (inactive)

Q: And the viability [12, 24]?
A: 104% (inactive)

Q: What about the viability [12, 25] of the same compound?
A: 118% (inactive)

Q: And the viability [12, 26]?
A: 107% (inactive)

Q: And the viability [12, 27]?
A: 121% (inactive)

Q: And the viability [12, 28]?
A: 115% (inactive)

Q: And the viability [12, 29]?
A: 136% (inactive)

Q: And the viability [12, 30]?
A: 109% (inactive)

Q: And the viability [12, 31]?
A: 104% (inactive)

Q: What about the viability [12, 32] of the same compound?
A: 112% (inactive)

Q: What about the viability [12, 33] of the same compound?
A: 99.7% (active)

Q: What about the viability [12, 34] of the same compound?
A: 76.1% (active)

Q: And the viability [12, 35]?
A: 118% (inactive)

Q: And the viability [12, 36]?
A: 143% (inactive)

Q: What about the viability [12, 37] of the same compound?
A: 133% (inactive)

Q: What about the viability [12, 38] of the same compound?
A: 107% (inactive)

Q: And the viability [12, 39]?
A: 125% (inactive)

Q: And the viability [12, 40]?
A: 119% (inactive)

Q: What about the viability [12, 41] of the same compound?
A: 129% (inactive)

Q: What about the viability [12, 42] of the same compound?
A: 104% (inactive)

Q: And the viability [12, 43]?
A: 148% (inactive)

Q: What about the viability [12, 44] of the same compound?
A: 127% (inactive)

Q: And the viability [12, 45]?
A: 123% (inactive)

Q: And the viability [12, 46]?
A: 90.6% (active)

Q: What about the viability [12, 47] of the same compound?
A: 3.71% (active)

Q: And the viability [12, 48]?
A: 73% (active)

Q: And the viability [12, 49]?
A: 42.5% (active)

Q: And the viability [12, 50]?
A: 50% (active)

Q: For O=C1c2ccccc2-[n+]2ccc3c([nH]c4ccccc43)c21, which AC50 [1] is on record?
A: 2350 nM (active)

Q: What about the AC50 [2] of the same compound?
A: 2.64 µM (active)

Q: And the AC50 [3]?
A: 743 nM (active)

Q: And the AC50 [4]?
A: 2.09 µM (active)

Q: What about the AC50 [5] of the same compound?
A: 2.35 µM (active)

Q: And the AC50 [6]?
A: 2630 nM (active)

Q: And the AC50 [7]?
A: 1.66 µM (active)

Q: What about the AC50 [8] of the same compound?
A: 2.35 µM (active)
